High-throughput results (PubChem)
Hits are enriched below; roughly 11% of the tested compounds scored in any of these assays.
Pf growth 48h – P. falciparum growth inhibition at 48 hours (one generation). P. falciparum luciferase growth in erythrocytes, 48 h. Potency, µM (doses to about 28.7 µM), usual class: inhibitors. 5.9% of 310,000 active
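Luciferase-expressing P. falciparum in infected erythrocytes (2% hematocrit, 0.1% parasitemia final) in RPMI 1640/0.5% Albumax were exposed to compound for 48 hours at 37 C, 5% CO2; growth read as luminescence.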
NS1 inh – blocks influenza NS1 protein function; Potency, µM (titrated, usually from 46.1 µM); 0.4% of 270,000 active; calls by dose curve; also: actives are rising curves; nearly all actives have a fitted effect of over 50% in size
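Growth recovery, yeast-based: influenza A NS1 expressed in S. cerevisiae causes slow growth, and suppressors are detected by OD600. The parent strain without NS1 is used as positive control.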
Vaccinia Venus – vaccinia inhibition (Venus reporter). Vaccinia virus Venus reporter expression, fluorescence. Potency, µM (top dose mostly 36.5 µM), hits mostly inhibitors. 0.46% of 330,000 active. AID 720580; calls by dose curve; tested in A549 cells; also: nearly all actives have a fitted effect of over 30% in size
HCV inh – inhibitors of hepatitis C virus infection | Huh7.5.1 HCVcc-Cre infection, luciferase reporter, 44 h | Potency, µM (titrated, usually from 41.8 µM), usual class: inhibitors | 3.4% of 340,000 active
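Seed cells (1,000/well) for 4 h; treat with compound and infect with HCVcc-Cre, moi about 0.5. Incubate 44 h, then detect luciferase activity.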
Vaccinia mCherry – inhibitors of vaccinia virus infection (mCherry reporter signal); Vaccinia virus mCherry reporter infection, fluorescence; Potency, µM (top dose mostly 36.5 µM), most hits filed as inhibitors; 0.63% of 310,000 active; AID 720579; calls by dose curve; tested in A549 cells; also: nearly all actives have a fitted effect of over 35% in size
Pf growth 96h – P. falciparum growth inhibition at 96 hour, primary screen for plastid delayed-death inhibitors; 6.9% of 320,000 active; Potency, µM (series often up to 28.7 µM), actives largely listed as inhibitors; P. falciparum luciferase reporter growth, 96 h
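Cell-based qHTS: luciferase-tagged P. falciparum in erythrocytes (2% hematocrit, 0.05% parasitemia final) incubated with compounds for 96 hours, 37 C, 5% CO2; luciferase detection reagent then added and luminescence measured.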
Large screens that a line does not name were inactive. Unless noted, calls follow the shape of the dose curve; as a rule, active = well fitted inhibition curve with a large enough effect; inconclusive = small, poorly fitted or top-dose-only effect, or another doubt; inactive = no such curve, though single readings can be large or run the other way.

Cc1ccc(NC(=O)CSc2ccc3c(c2)OCCO3)c(O)c1	HCV inh 10µM (no result: Vaccinia Venus, Vaccinia mCherry)
O=C(Nc1ccccc1-c1ccccc1)C(c1ccccc1)c1ccccc1	Pf growth 48h inconclusive, HCV inh inconclusive, Pf growth 96h 1.7µM
CC1CC(C)CN(S(=O)(=O)N2CCCC(C(=O)NC3CCCCC3C)C2)C1 (stereo not drawn)	none (no result: Vaccinia Venus, Vaccinia mCherry)
Cc1cc(/C=N/n2c(COc3ccccc3)nc3ccccc3c2=O)c(O)c([N+](=O)[O-])c1	Vaccinia Venus inconclusive, HCV inh inconclusive, Vaccinia mCherry 28µM
Cc1ccc(CC(=O)N2CCC(c3nc4c(nnn4Cc4ccccc4)c(=O)[nH]3)CC2)cc1	Pf growth 96h inconclusive
CCN(Cc1ccncc1)Cc1c(O)ccc2ccccc12	Pf growth 48h inconclusive, Pf growth 96h inconclusive (no result: NS1 inh)
COc1cc(C(=O)NCC(c2ccco2)N2CCc3ccccc32)cc(OC)c1OC (stereo not drawn)	HCV inh inconclusive, Vaccinia mCherry inconclusive (no result: NS1 inh)
Cc1ccnc(NC(=O)CSc2ccc3c(c2)OCCO3)c1	HCV inh inconclusive (no result: NS1 inh)
Cc1cc2c(NC(=O)Nc3ccccc3)cccc2nn1	Pf growth 48h inconclusive, HCV inh inconclusive, Pf growth 96h 13µM
CCC(=O)N1c2ccc(S(=O)(=O)CCC(=O)NC3CCCC3)cc2CC1C (stereo not drawn)	none
COc1ccc(/C=C2/C(=O)N(CC3CCCO3)C(=S)N2C)c(OC)c1 (stereo not drawn)	none
COC(=O)CNC(=O)CNC(=O)Nc1ccccc1Cl	none (no result: Pf growth 48h, Vaccinia Venus, Vaccinia mCherry)
CC1(C)N=C(N)N=C(N)N1c1cccc(C#N)c1	Vaccinia Venus 4.47µM, HCV inh inconclusive, Vaccinia mCherry 2µM (no result: Pf growth 48h, NS1 inh, Pf growth 96h)
COc1cc2c(cc1OC)C(C(=O)Nc1ccc3c(c1)OCCO3)C1c3ccccc3CCN1C2=O (stereo not drawn)	Pf growth 96h 9.28µM
COc1ccc(CNC(=O)C(=O)c2cn(CC(=O)N3CCOCC3)c3ccccc23)cc1	none (no result: Vaccinia Venus, Vaccinia mCherry)
Cc1ccc2c(c1)c(C)c(C)n2CC(O)CN1CCOCC1 (stereo not drawn)	Pf growth 48h 12µM (no result: Vaccinia Venus, Vaccinia mCherry)
COC(=O)C1C2CC3c4[nH]c5cc(OC)ccc5c4CCN3CC2CC(OC(=O)CC(C)=O)C1OC (stereo not drawn)	Vaccinia mCherry inconclusive (no result: Pf growth 48h, NS1 inh, Pf growth 96h)
COc1ccc(COC(=O)c2sc3nc4n(c(=O)c3c2C)CCC4)cc1	Pf growth 48h 9.3µM, HCV inh inconclusive, Pf growth 96h inconclusive (no result: NS1 inh)
O=C(Nc1ccc2ccccc2c1)[C@@H]1C[C@H]1[C@@H](NP(=O)(c1ccccc1)c1ccccc1)c1ccccc1	Pf growth 48h 9.3µM, NS1 inh inconclusive, Pf growth 96h inconclusive
CCCCc1ccc(-c2csc(/C(C#N)=C\c3ccco3)n2)cc1	Vaccinia mCherry inconclusive
Cc1cc(C)cc(-n2c(C)cc(/C=N/NC(=O)c3ccncc3)c2C)c1	Pf growth 48h inconclusive, Pf growth 96h inconclusive
CCC(C)Nc1nc2c(c(=O)[nH]c(=O)n2C)n1CCCc1ccccc1 (stereo not drawn)	Pf growth 96h 4.1µM
Cc1ccc(NC(=O)c2nn(C34CC5CC(CC(C5)C3)C4)cc2[N+](=O)[O-])cc1	Pf growth 48h inconclusive, HCV inh inconclusive, Pf growth 96h 1.47µM (no result: Vaccinia Venus, Vaccinia mCherry)
O=C(NCCCN1CCCCCC1)c1cc2c(=O)oc3ccccc3c2s1	Pf growth 48h 2.9µM, HCV inh inconclusive
O=C(Cn1nnc2ccccc21)OCC(=O)c1ccc(Cl)c(Cl)c1	Pf growth 48h inconclusive (no result: Vaccinia mCherry, Pf growth 96h)
COc1ccccc1C#Cc1ccc2c(=O)c3ccccc3n(C)c2c1	Pf growth 48h inconclusive, Vaccinia Venus inconclusive, Pf growth 96h inconclusive
CCOC(=O)c1cnc2ccc(OCC)cc2c1NCc1ccccc1OC	Pf growth 48h 11.7µM, HCV inh 7.08µM
CCOC(=O)CCNC(=O)N1CCN(S(=O)(=O)c2ccc3c(ccn3C)c2)CC1	none (no result: Pf growth 48h, NS1 inh, HCV inh, Pf growth 96h)
O=S(=O)(c1ccc(N2CCCC2c2nc3ccccc3s2)nc1)N1CCOCC1 (stereo not drawn)	Pf growth 48h 10µM, HCV inh inconclusive, Pf growth 96h 12µM (no result: Vaccinia Venus, Vaccinia mCherry)
CCOc1ccccc1N1Cc2cc(C)c(C)cc2C1	Pf growth 48h 13µM, HCV inh inconclusive, Pf growth 96h inconclusive
NC(=S)NN=C1c2ccccc2-c2c(F)c(F)c(F)c(F)c21	HCV inh inconclusive (no result: Pf growth 48h, NS1 inh, Pf growth 96h)
CCOc1ccc(S(=O)(=O)N(C)CCO)cc1-c1nc2c(C(C)(C)C)nn(C)c2c(=O)[nH]1	Pf growth 48h 12µM, HCV inh inconclusive
CN(c1ccc(F)cc1)S(=O)(=O)c1ccc(Cl)c(C(=O)NCC2CCCO2)c1 (stereo not drawn)	Pf growth 48h inconclusive (no result: NS1 inh)
CCCCN=C[C@]12CCC(O)CC1(O)CCC1[C@@H]2CC[C@]2(C)[C@H](C3C=CC(=O)O3)CCC12O (stereo partly drawn)	Vaccinia Venus 0.32µM, HCV inh 4.5µM, Vaccinia mCherry 0.32µM (no result: Pf growth 48h)
CC1(C)Cc2ccccc2C(=O)N1	none
S=C(Nc1ccc(Cl)cc1Cl)NC1CCN(Cc2ccccc2)CC1	Pf growth 48h inconclusive, Vaccinia Venus inconclusive, HCV inh inconclusive, Pf growth 96h inconclusive
COc1ccc(C2c3c(-c4cc(Cl)c(C)cc4O)n[nH]c3C(=O)N2Cc2cccnc2)cc1OC (stereo not drawn)	Pf growth 48h 3.29µM, Vaccinia Venus inconclusive, Vaccinia mCherry inconclusive
O=C(/C=C/c1cccc(F)c1)N1CCN(c2ccccn2)CC1	none
O=C(Cc1ccc(O)cc1)N/N=C/c1cccs1	none
CCOC(=O)c1c(-c2ccc(C)cc2)csc1NC(=S)NC(=O)c1ccccc1	Pf growth 48h 10.4µM, HCV inh inconclusive, Pf growth 96h 7.38µM (no result: Vaccinia Venus, Vaccinia mCherry)
Cc1cc2c(NC(=O)Nc3ccc(C(C)(C)C)cc3)cccc2nn1	Pf growth 48h inconclusive, HCV inh 14µM, Pf growth 96h 12µM (no result: Vaccinia Venus, Vaccinia mCherry)
O=[N+]([O-])c1cccc(/C=C/c2ccc3cccc(O)c3n2)c1	Vaccinia mCherry inconclusive, Pf growth 96h inconclusive
